The list is not random: actives were taken first. Their share in the collection is about 27%.
CYP2C9 inhib: inhibitors of human CYP2C9; P11712; CYP2C9 Supersomes, luciferin-H conversion, luminescence; inhibition, % at 5 µM; hit rate 20% among 96,000; AID 777;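 active = blocking of liver enzyme CYP2C9 beyond about 50% at 5 µM, limit read from the data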
Target sequence (P11712 whole entry, looked up): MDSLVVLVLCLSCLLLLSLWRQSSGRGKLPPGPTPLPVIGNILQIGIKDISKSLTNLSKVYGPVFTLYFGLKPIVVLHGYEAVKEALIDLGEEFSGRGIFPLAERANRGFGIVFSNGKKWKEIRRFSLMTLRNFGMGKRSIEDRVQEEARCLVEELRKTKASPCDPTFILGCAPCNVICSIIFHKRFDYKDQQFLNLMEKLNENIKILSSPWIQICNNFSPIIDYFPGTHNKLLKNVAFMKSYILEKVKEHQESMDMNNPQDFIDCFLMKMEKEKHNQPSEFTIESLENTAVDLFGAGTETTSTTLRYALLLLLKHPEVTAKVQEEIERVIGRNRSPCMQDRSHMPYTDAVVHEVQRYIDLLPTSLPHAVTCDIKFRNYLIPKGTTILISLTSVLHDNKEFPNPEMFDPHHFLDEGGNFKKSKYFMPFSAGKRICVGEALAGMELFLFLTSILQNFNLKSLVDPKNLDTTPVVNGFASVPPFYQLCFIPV
CYP2C19 inhib: inhibitors of human CYP2C19; CYP2C19 Supersomes, luciferin-H EGE luminescence, 30 min; P33261; inhibition, % at 5 µM; hit rate 21% among 96,000;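 active = CYP2C19 inhibition above a set limit at 5 µM in the primary screen, cut at about 50% in these data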;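 also: plate controls were negative control wells for no effect and 2.5 mM tranylcypromine positive control for full effect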
CYP2C19 act: cytochrome P450 2C19 (human) activation; P33261; recombinant CYP2C19, luciferin-H EGE luminescence; active compounds read high; 0 = fully inhibited enzyme, 1 = untreated enzyme; activation factor at 5 µM; 96,000 tested, under 10 active;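 active = activation factor of at least 2 at 5 µM in the primary screen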;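 also: 0 = wells with 2.5 mM tranylcypromine and 1 = vehicle-only wells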
CYP2C9 act: CYP2C9 (human) activation. recombinant CYP2C9, luciferin-H conversion, luminescence; active compounds read high; factor 1 = untreated enzyme, 0 = blocked. activation factor at 5 µM. P11712. hit rate 1.4% among 96,000;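 active = activation factor of 2 or more for CYP2C9 at a 5 µM dose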;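 also: 0 = sulfaphenazole-blocked wells and 1 = vehicle-only wells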
sEH inh: blocks human soluble epoxide hydrolase activity; hit rate 0.34% among 91,000; inhibition, % at 2 µM; P34913; AID 707; recombinant human sEH enzymatic activity assay; in the data active = inhibition above about 80%
sEH act: increases human soluble epoxide hydrolase activity | P34913 | purified human sEH enzymatic activity, activator screen | activation, % at 2 µM | hit rate 0.04% among 91,000 | AID 717; in the data active = activation above about 37%
Active calls of the source: *; x = no result given.

SMILES	CYP2C9 inhib	CYP2C19 inhib	CYP2C19 act	CYP2C9 act	sEH inh	sEH act
CCCSC1=C(C#N)C(c2ccccc2OCC)CC(=O)N1 (centres undefined)	23	47	0.5	0.8	6	-1
Cc1cc(C)c(S(=O)(=O)NCC(=O)O)cc1C	-14	-8	1.1	1.1	4	-2
COCCn1c(SCC(=O)N2CCCc3ccccc32)nc2ccccc2c1=O	96*	96*	0	0	6	-6
CCCCC1(C)NC(=O)c2c(C)sc(C(=O)OCC)c2N1 (centres undefined)	94*	30	0.7	0.1	-15	17
CC(=O)NC(CC(=O)Nc1ccc(S(=O)(=O)N2CCCC2)cc1)c1ccccc1 (centres undefined)	52*	12	0.9	0.5	4	-6
CCCC(=O)Nc1nc(-c2ccc(OC)cc2)cs1	96*	64*	0.4	0	-5	3
COc1ccc(-c2[nH]c(-c3ccc(C)cc3)nc2SCC(=O)NCc2ccco2)cc1OC	44	64*	0.4	0.6	0	-2
Cc1ccccc1OCCNc1cc(N2CCCCC2)ccc1[N+](=O)[O-]	95*	89*	0.1	0.1	-5	9
O=C(Nc1cccnc1)C1CC(c2ccccc2O)=NO1 (centres undefined)	51*	80*	0.2	0.5	-5	7
CCC(Sc1ccc2nnc(-c3ccc(F)cc3)n2n1)C(=O)OC (centres undefined)	61*	27	0.7	0.4	2	1
COc1cc(OC)cc(C(=O)NCc2cccnc2)c1	2	62*	0.4	1	-17	16
COCCNC(=O)C1=C(N)C(C(=O)Nc2ccc(C)c(S(=O)(=O)N3CCCCC3)c2)SC1=Nc1ccc(C)cc1C (centres undefined)	75*	24	0.8	0.2	12	-9
Cc1cc(C)cc(-n2nnnc2-c2cn(C)nc2C(F)(F)F)c1	20	75*	0.3	0.8	-3	3
CN(C)S(=O)(=O)N1CCN(CC(O)COc2ccc(C(=O)c3ccccc3)cc2)CC1 (centres undefined)	38	25	0.7	0.6	-21	18
CCCCNC(=O)OC(C)CNC(=O)Oc1cccc(C)c1 (centres undefined)	10	22	0.8	0.9	x	x
CCCCOC(=O)CSc1n[nH]c(=O)[nH]c1=O	17	7	0.9	0.8	-6	7
O=C(C1CCN(S(=O)(=O)c2cccs2)CC1)N1CCN(c2ccccc2)CC1	3	-6	1.1	1	-4	6
COc1ccc(C(=O)Nc2cccc(C)c2)cc1	9	71*	0.3	0.9	-1	-1
CCn1c(=O)n(CC(=O)N2CCN(c3ccccc3F)CC2)c(=O)c2ccccc21	25	13	0.9	0.8	-31	30
COc1ccc(-c2nc(CCNS(=O)(=O)c3ccc4c(c3)OCCO4)cs2)cc1	80*	98*	0	0.2	0	-1
CCOc1cc(CNc2ccc(O)cc2)cc(Br)c1OCc1ccccc1F	-14	34	0.7	1.1	14	-12
Cn1c(=O)c2c(nc(Oc3ccc4ccccc4c3)n2C)n(C)c1=O	19	22	0.8	0.8	6	-5
COc1ccc(CCNc2c([N+](=O)[O-])c(=O)oc3ccccc23)cc1OC	44	59*	0.4	0.6	-6	6
CC(=O)c1ccc(NC(=O)N[C@@H](CC(C)C)C(=O)O)cc1	-7	-8	1.1	1.1	22	-24
O=C(C1CCC1)N1CCc2cc(S(=O)(=O)NCCN3CCN(c4ccccc4F)CC3)ccc21	59*	48	0.5	0.4	x	x
SMILES	CYP2C9 inhib	CYP2C19 inhib	CYP2C19 act	CYP2C9 act	sEH inh	sEH act
CN(CCOC(=O)c1ccc2c(c1)OCCO2)C(C)(C)C	x	x	x	x	4	-4
O=C(c1cc2n(n1)C(C(F)(F)F)CC(c1ccc(F)cc1)N2)N1CCCC1 (centres undefined)	23	5	1	0.8	7	-7
CCCC(=O)Nc1nnc(SCC(=O)NCc2cccs2)s1	3	17	0.8	1	0	2
Cc1cc2nc(C3CCN(CC4COc5ccccc5O4)CC3)[nH]c2cc1C (centres undefined)	41	54*	0.5	0.6	14	-15
Cn1nnnc1SCC(=O)N1CCc2ccccc2C1	-15	70*	0.3	1.2	-12	10
O=c1ccc2cc(S(=O)(=O)N3CCN(c4cc(Cl)ccc4Cl)CC3)ccc2o1	88*	74*	0.3	0.1	-19	15
CSc1nc(-c2ccco2)nn1S(C)(=O)=O	-26	-14	1.1	1.3	7	-9
Cc1ccsc1C(=O)OC1CCOC1=O (centres undefined)	-127	-7	1.1	2.3*	x	x
COc1ccc(S(=O)(=O)Nc2ccc(S(=O)(=O)N3CCOCC3)cc2)cc1C	93*	76*	0.2	0.1	8	-5
CSc1nnc(C)c(/C=C/Nc2ccc(F)cc2)n1	39	18	0.8	0.6	-11	13
COc1ccccc1N1CCN(S(=O)(=O)/C=C/c2ccccc2)CC1	66*	100*	0	0.3	-7	7
O=C1c2ccsc2SCCN1Cc1ccc(Cl)cc1Cl	30	53*	0.5	0.7	-4	1
Cc1nn(C)c(C)c1S(=O)(=O)N1CCC(C(=O)NCC2COc3ccccc3O2)CC1 (centres undefined)	-58	12	0.9	1.6	x	x
O=C(CC1CC2CCC1C2)OCC(=O)c1c[nH]c2ccccc12 (centres undefined)	-18	70*	0.3	1.2	-11	9
CCC(CC)C1C(C#N)=C(N)SC(N)=C1C#N	x	x	x	x	15	-15
CCCn1c(N)c(C(=O)CSc2nc(C)cs2)c(=O)n(C)c1=O	19	31	0.7	0.8	11	-8
CC(C)(C)c1ccc(CSc2nnc(-c3ccccn3)n2Cc2ccco2)cc1	93*	73*	0.3	0.1	-9	7
CCOC(=O)C1CCN(C(=O)Cn2cccc2C(=O)c2ccccc2)CC1	3	6	0.9	1	-3	4
CC(=O)Nc1ccc(OCC(O)CN2CCN(c3ccc(Cl)cc3)CC2)cc1 (centres undefined)	x	x	x	x	4	-2
COc1cccc(CNC(=O)C2CCN(S(=O)(=O)N3CCCC3)CC2)c1	16	5	1	0.8	x	x
Cc1cc2c(c(SCC(=O)N(C)c3ccccc3)n1)C(=O)OC2	14	63*	0.4	0.9	-18	20
COc1cc(NC(=O)c2ccc(S(=O)(=O)N(C)C)cc2)cc(OC)c1OC	13	9	0.9	0.9	1	-1
CC1CCN(C(=O)CSc2nnc(CNC(=O)c3ccco3)o2)CC1	-10	-7	1.1	1.1	-5	6
O=C1CNC(=O)/C1=C\N1CCN(C(c2ccccc2)c2ccccc2)CC1	10	-2	1	0.9	x	x

Screens: PubChem BioAssay, several laboratories
